# Data taken from the supplement of paper PMC6089552.
# In all, about 3,200 compounds went through this assay and about 300 (9.4%) showed activity. This excerpt belongs to a sample that is enriched for actives. A number with no mark means an inactive call.
# Tested on: A673/TR/shEF
# Assay: cell viability (LOESS-normalised, relative to median of negative controls) (log2 ratio); higher = more viable cells (less compound effect), active = hit call of the paper (over 3 MAD below the median)
# Settings: treatment time: 72 h
# In short: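 Doxycycline, present or absent from 24 h before compounds, was used to induce EWS-FLI1 shRNA knockdown in A673/TR/shEF Ewing sarcoma cells at 1,500 per well in 384-well plates. Cells then received library compounds at two or more concentrations, or DMSO controls, for three days. Viability was measured by CellTiter-Glo luminescence on an Envision reader, and per-plate LOESS correction, division by the negative-control median and log2 transformation followed.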
# [1] = 0.25 µM, library screen: screen2, EWS-FLI1 expression: high (no doxycycline)
# [2] = 0.25 µM, library screen: screen2, EWS-FLI1 expression: low (doxycycline-induced shRNA knockdown)
# [3] = 2.5 µM, library screen: screen2, EWS-FLI1 expression: high (no doxycycline)
# [4] = 2.5 µM, library screen: screen2, EWS-FLI1 expression: low (doxycycline-induced shRNA knockdown)
# [5] = 0.25 µM, library screen: screen1, EWS-FLI1 expression: high (no doxycycline)
# [6] = 0.25 µM, library screen: screen1, EWS-FLI1 expression: low (doxycycline-induced shRNA knockdown)
# [7] = 2.5 µM, library screen: screen1, EWS-FLI1 expression: high (no doxycycline)
# [8] = 2.5 µM, library screen: screen1, EWS-FLI1 expression: low (doxycycline-induced shRNA knockdown)
# [9] = 0.103 µM, library screen: screen3, EWS-FLI1 expression: high (no doxycycline)
# [10] = 0.103 µM, library screen: screen3, EWS-FLI1 expression: low (doxycycline-induced shRNA knockdown)
# [11] = 0.308 µM, library screen: screen3, EWS-FLI1 expression: high (no doxycycline)
# [12] = 0.308 µM, library screen: screen3, EWS-FLI1 expression: low (doxycycline-induced shRNA knockdown)
# [13] = 0.926 µM, library screen: screen3, EWS-FLI1 expression: high (no doxycycline)
# [14] = 0.926 µM, library screen: screen3, EWS-FLI1 expression: low (doxycycline-induced shRNA knockdown)
# [15] = 2.8 µM, library screen: screen3, EWS-FLI1 expression: high (no doxycycline)
# [16] = 2.8 µM, library screen: screen3, EWS-FLI1 expression: low (doxycycline-induced shRNA knockdown)
# [17] = 8.3 µM, library screen: screen3, EWS-FLI1 expression: high (no doxycycline)
# [18] = 8.3 µM, library screen: screen3, EWS-FLI1 expression: low (doxycycline-induced shRNA knockdown)
# [19] = 25 µM, library screen: screen3, EWS-FLI1 expression: high (no doxycycline)
# [20] = 25 µM, library screen: screen3, EWS-FLI1 expression: low (doxycycline-induced shRNA knockdown)
smiles,measurement,setting,value
NC(C(=O)O)c1cccc(O)c1 (stereo not given),cell viability (log2),[1],0.144
same,cell viability (log2),[2],0.0441
same,cell viability (log2),[3],0.145
same,cell viability (log2),[4],0.0975
C[C@@H]1CC[C@@]23CCC4(C)[C@@](C=CC5[C@@]6(C)CC[C@H](O)C(C)(C)C6CC[C@]54C)(OC2=O)C3[C@H]1C (stereo not given in full),cell viability (log2),[5],0.00363
same,cell viability (log2),[6],-0.0167
same,cell viability (log2),[7],0.0828
same,cell viability (log2),[8],-0.0285
COCCOC(=O)C1=C(C)NC(=S)NC1c1ccccc1 (stereo not given),cell viability (log2),[5],0.0342
same,cell viability (log2),[6],0.00808
same,cell viability (log2),[7],0.0869
same,cell viability (log2),[8],0.0951
C=C(C)C1Cc2c(cc3oc(CO)cc(=O)c3c2O)O1 (stereo not given),cell viability (log2),[5],0.0482
same,cell viability (log2),[6],-0.012
same,cell viability (log2),[7],0.067
same,cell viability (log2),[8],0.013
CC[C@@]1(O)C(=O)OCc2c1cc1n(c2=O)Cc2cc3cc(O)ccc3nc2-1,cell viability (log2),[5],-1.78 (active)
same,cell viability (log2),[6],-0.267 (active)
same,cell viability (log2),[7],-4.23 (active)
same,cell viability (log2),[8],-1.06 (active)
CC[C@@]1(O)C(=O)OCc2c1cc1n(c2=O)Cc2cc3c(CN(C)C)c(O)ccc3nc2-1,cell viability (log2),[9],-0.373 (active)
same,cell viability (log2),[10],-0.0171
same,cell viability (log2),[11],-1.79 (active)
same,cell viability (log2),[12],-0.321 (active)
same,cell viability (log2),[13],-2.4 (active)
same,cell viability (log2),[14],-0.459 (active)
same,cell viability (log2),[15],-3.72 (active)
same,cell viability (log2),[16],-0.844 (active)
same,cell viability (log2),[17],-4.21 (active)
same,cell viability (log2),[18],-1.11 (active)
same,cell viability (log2),[19],-4.26 (active)
same,cell viability (log2),[20],-1.44 (active)
CCc1c2c(nc3ccc(OC(=O)N4CCC(N5CCCCC5)CC4)cc13)-c1cc3c(c(=O)n1C2)COC(=O)[C@]3(O)CC,cell viability (log2),[9],0.00275
same,cell viability (log2),[10],0.0626
same,cell viability (log2),[11],-0.0633
same,cell viability (log2),[12],0.00509
same,cell viability (log2),[13],-0.241 (active)
same,cell viability (log2),[14],0.026
same,cell viability (log2),[15],-1.31 (active)
same,cell viability (log2),[16],-0.173 (active)
same,cell viability (log2),[17],-1.95 (active)
same,cell viability (log2),[18],-0.414 (active)
same,cell viability (log2),[19],-2.57 (active)
same,cell viability (log2),[20],-0.647 (active)
C=CC(C)(O)CC/C=C(\C)CCC=C(C)C (stereo not given),cell viability (log2),[5],0.0873
same,cell viability (log2),[6],0.0984
same,cell viability (log2),[7],0.22
same,cell viability (log2),[8],0.113
COc1cc(OC)c(C2NC(=S)NC(C)=C2C(=O)Nc2ccccc2Cl)cc1OC (stereo not given),cell viability (log2),[5],0.0713
same,cell viability (log2),[6],0.0952
same,cell viability (log2),[7],0.0303
same,cell viability (log2),[8],0.0128
CC(C)C[C@H](NC(=O)OCC1c2ccccc2-c2ccccc21)C(=O)O,cell viability (log2),[5],0.0635
same,cell viability (log2),[6],0.0579
same,cell viability (log2),[7],0.116
same,cell viability (log2),[8],-0.00318
CC(C)CCCC(C)C1CCC2C3CCC4CC(=O)CCC4(C)C3CCC12C (stereo not given),cell viability (log2),[5],0.027
same,cell viability (log2),[6],0.0292
same,cell viability (log2),[7],0.169
same,cell viability (log2),[8],0.017
C/C1=C\CC/C(C)=C/CC(C)(C)/C=C/C1,cell viability (log2),[5],0.0853
same,cell viability (log2),[6],0.0875
same,cell viability (log2),[7],0.112
same,cell viability (log2),[8],0.0862
Cc1ccc(C(C)C)cc2c(C)ccc1-2,cell viability (log2),[5],0.0556
same,cell viability (log2),[6],-0.0467
same,cell viability (log2),[7],0.0686
same,cell viability (log2),[8],0.0228
C=C1CCC2C(CC2(C)C)C(=C)CCC1=NO (stereo not given),cell viability (log2),[5],0.105
same,cell viability (log2),[6],0.00367
same,cell viability (log2),[7],0.133
same,cell viability (log2),[8],0.0769
CC(C)=CCc1c(O)cc(C)oc1=O,cell viability (log2),[5],0.0912
same,cell viability (log2),[6],-0.0147
same,cell viability (log2),[7],0.109
same,cell viability (log2),[8],-0.0401
O=c1[nH]cc(F)c(=O)[nH]1,cell viability (log2),"0.025 µM, library screen: screen2, EWS-FLI1 expression: high (no doxycycline)",0.207
same,cell viability (log2),"0.025 µM, library screen: screen2, EWS-FLI1 expression: low (doxycycline-induced shRNA knockdown)",0.0564
same,cell viability (log2),[9],0.0782
same,cell viability (log2),[10],0.0161
same,cell viability (log2),[5],0.0591
same,cell viability (log2),[6],-0.00519
same,cell viability (log2),[1],0.172
same,cell viability (log2),[2],0.0764
same,cell viability (log2),[11],0.113
same,cell viability (log2),[12],0.0726
same,cell viability (log2),[13],0.13
same,cell viability (log2),[14],0.0535
same,cell viability (log2),[7],0.0991
same,cell viability (log2),[8],0.0157
same,cell viability (log2),[3],0.104
same,cell viability (log2),[4],0.00707
same,cell viability (log2),[15],0.139
same,cell viability (log2),[16],0.018
same,cell viability (log2),[17],0.0774
same,cell viability (log2),[18],0.0748
same,cell viability (log2),"25 µM, library screen: screen2, EWS-FLI1 expression: high (no doxycycline)",-0.375 (active)
same,cell viability (log2),"25 µM, library screen: screen2, EWS-FLI1 expression: low (doxycycline-induced shRNA knockdown)",-0.051
same,cell viability (log2),[19],-0.0664
same,cell viability (log2),[20],-0.00616
CN1C[C@H](O)[C@@H](O)[C@H](O)[C@H]1CO,cell viability (log2),[1],-0.0352
same,cell viability (log2),[2],0.0677
same,cell viability (log2),[3],0.0611
same,cell viability (log2),[4],0.0287
CCC1(c2ccccc2)C(=O)NCNC1=O,cell viability (log2),[9],0.0813
same,cell viability (log2),[10],0.0528
same,cell viability (log2),[5],0.0645
same,cell viability (log2),[6],0.0903
same,cell viability (log2),[1],0.00606
same,cell viability (log2),[2],0.00378
same,cell viability (log2),[11],0.122
same,cell viability (log2),[12],0.128
same,cell viability (log2),[13],0.168
same,cell viability (log2),[14],0.0786
same,cell viability (log2),[7],0.179
same,cell viability (log2),[8],0.204
same,cell viability (log2),[3],-0.197 (active)
same,cell viability (log2),[4],-0.337 (active)
same,cell viability (log2),[15],0.146
same,cell viability (log2),[16],0.0526
same,cell viability (log2),[17],0.0966
same,cell viability (log2),[18],0.0601
same,cell viability (log2),[19],0.121
same,cell viability (log2),[20],0.121
CCC1(c2ccccc2)NC(=O)N(C)C1=O (stereo not given),cell viability (log2),[5],0.0606
same,cell viability (log2),[6],0.0208
same,cell viability (log2),[7],0.107
same,cell viability (log2),[8],0.103
O=C1NC(=O)C(c2ccccc2)(c2ccccc2)N1,cell viability (log2),[9],0.0587
same,cell viability (log2),[10],-0.0104
same,cell viability (log2),[5],0.0952
same,cell viability (log2),[6],0.161
same,cell viability (log2),[1],0.143
same,cell viability (log2),[2],0.0547
same,cell viability (log2),[11],0.0798
same,cell viability (log2),[12],0.0371
same,cell viability (log2),[13],0.05
same,cell viability (log2),[14],0.0456
same,cell viability (log2),[7],0.145
same,cell viability (log2),[8],0.128
same,cell viability (log2),[3],0.044
same,cell viability (log2),[4],0.0796
same,cell viability (log2),[15],0.0207
same,cell viability (log2),[16],0.0711
same,cell viability (log2),[17],-0.00351
same,cell viability (log2),[18],0.0628
same,cell viability (log2),[19],0.0771
same,cell viability (log2),[20],0.0956
N#Cc1c2c(c(NCCCO)n3c1nc1ccccc13)CCC2,cell viability (log2),[5],0.146
same,cell viability (log2),[6],0.012
same,cell viability (log2),[7],0.0888
same,cell viability (log2),[8],-0.0597
COc1cc(O)c2c(=O)cc(C)oc2c1CC=C(C)C,cell viability (log2),[5],0.113
same,cell viability (log2),[6],0.0803
same,cell viability (log2),[7],0.117
same,cell viability (log2),[8],0.16
COc1ccc(C(=O)c2ccc(O)cc2O)c(O)c1,cell viability (log2),[5],0.0224
same,cell viability (log2),[6],0.0701
same,cell viability (log2),[7],0.116
same,cell viability (log2),[8],0.108
